# ClpP mod = qHTS Assay for Activators of ClpP; purified B. subtilis ClpP, FRET peptide cleavage, 20 min; Potency, µM (titrated, usually from 57.5 µM), for inactives: at the highest dose activity change, negative = active; 340,000 compounds, 1.9% hits; active = well fitted falling curve with a large enough effect; inconclusive = small, poorly fitted or top-dose-only effect; inactive = no such curve, though single readings can be large or run the other way; note: the source files actives as falling curves though it sought activators and does not explain the sign; nearly all actives have a fitted effect of over 65% in size
# Target sequence (P80244 whole entry, looked up): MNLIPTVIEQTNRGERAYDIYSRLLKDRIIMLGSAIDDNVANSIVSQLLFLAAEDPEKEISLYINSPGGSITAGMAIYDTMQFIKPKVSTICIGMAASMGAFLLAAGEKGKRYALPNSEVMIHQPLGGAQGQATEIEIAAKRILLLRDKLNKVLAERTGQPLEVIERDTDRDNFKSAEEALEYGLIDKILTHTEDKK
#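 FRET quenching reversal measured ClpP activation: 10 microg/mL B. subtilis ClpP at pH 8 with the FRET-FV decapeptide, read at 430 nm after 320 nm excitation. The 20-min minus 0-min signal was scaled between DMSO/no-enzyme wells and ADEP (5.8 microM final).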
# DT40 TDP1 no CPT = qHTS for Inhibitors of human tyrosyl-DNA phosphodiesterase 1 (TDP1): qHTS in cells in absence of CPT | DT40 Tdp1-/- hTDP1 cells, no CPT, ATP luminescence, 48 h | Potency, µM (titrated, usually from 46.2 µM), inactives show top-dose activity change, negative = growth inhibition, hits mostly inhibitors | 420,000 compounds, 15% hits; note: % is set by controls: 0 for no effect and ±100 for the full control effect; nearly all actives have a fitted effect of over 55% in size
#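 No-CPT arm: Tdp1-/-;hTDP1 DT40 cells (400/well) plus compounds, incubated ≥48 hr at 37 °C. Readout CellTiter-Glo luminescence.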
# TDP1 cell CPT = qHTS for Inhibitors of human tyrosyl-DNA phosphodiesterase 1 (TDP1): qHTS in cells in presence of CPT. 420,000 compounds, 12% hits. chicken DT40 Tdp1-/-;hTDP1 cells + 20 nM CPT, ATP luminescence, 48 h. Potency, µM (doses to about 46.2 µM), for the others: at the highest dose activity change, negative = growth inhibition, hits mostly inhibitors; note: % is set by controls: 0 for no effect and ±100 for the full control effect; nearly all actives have a fitted effect of over 55% in size
#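 Chicken DT40 Tdp1-/- cells stably complemented with human TDP1 were seeded at 400 cells/well in medium containing 20 nM camptothecin, exposed to pin-transferred compounds, and grown at 37 °C for at least 48 hr. Viability was read as ATP luminescence.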
# TDP1 inh = qHTS Assay for Inhibitors of Tyrosyl-DNA Phosphodiesterase (TDP1); Tyrosyl-DNA phosphodiesterase 1 (Homo sapiens), Q9NUW8; recombinant TDP1, AlphaScreen DNA substrate cleavage; Potency, µM (series often up to 130 µM), for inactives: at the top dose activity change, negative = inhibition, hits mostly inhibitors; 350,000 compounds, 0.28% hits; AID 485290, 2010; note: % is set by controls: 0 for no effect and ±100 for the full control effect; nearly all actives have a fitted effect of over 40% in size
#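 Recombinant E. coli-expressed Tdp1 (1 nM) preincubated with compound 15 min at RT, then 5'-biotin/3'-phosphotyrosine-FITC DNA substrate (15 nM) added for 5 min. AlphaScreen beads (10 ug/ml) added, 10 min RT; tyrosine-FITC cleavage read as signal loss.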
# Numbers without * were called inactive; ? = inconclusive; . = not tested or not shown; [ ] = remark or other dose. The list is not random: actives were taken first. Their share in the collection is about 17%. Unless noted, calls come from the whole dose curve; as a rule, active = well fitted curve in the direction sought with a large enough effect; inconclusive = small, poorly fitted or top-dose-only effect, or another doubt; inactive = no such curve, though single readings can be large; an effect the other way counts as inactive or inconclusive. Potency is the fitted concentration of half-maximal effect.
SMILES,ClpP mod,DT40 TDP1 no CPT,TDP1 cell CPT,TDP1 inh
O=C(COc1ccccc1Cl)Nc1nc(-c2ccncc2)cs1,?,16µM*,15µM*,-7%
Cc1ccccc1-c1cc2c(c(OC3CCOC3)c1)OCCN(C(=O)Cn1cccn1)C2 (centres undefined),.,-18%,0%,.
Cn1c(=O)n2n(c1=O)[C@H]1[C@H](O)[C@H]3O[C@@H]3/C(=N/OCc3ccccc3)[C@@H]1CC2,.,.,.,8%[21 µM]
CCOC(=O)c1c(NC(=O)c2cccc(N3C(=O)CCC3=O)c2)sc(C)c1C,-9%,?,?,6%
Cc1ccc(S(=O)(=O)N2CCN(C(=O)COC(=O)CSc3cc(C)ccc3C)CC2)c(C)c1,-3%,-4%,-3%,0%
CC1CCN(S(=O)(=O)c2nnc(NC(=O)c3ccc(C(C)C)cc3)s2)CC1,-24%,-27%,?,5%
O=C(CNc1ccc(F)cc1)N/N=C/c1c(O)ccc2ccccc12,-3%,9.2µM*,10µM*,.
CC(=O)OC[C@@H]1O[C@H](C/C=N\O[C@@H](C)c2cn([C@H](CO)Cc3ccccc3)nn2)C=C[C@@H]1OC(C)=O,.,.,.,2%[21 µM]
COc1cc2ccccc2cc1C(=O)Nc1ccc(N2CCN(C)CC2)cc1,6%,?,?,5%
CC(C)c1[nH]nc2c1C1(CCN(Cc3ccccc3)CC1)C(C#N)=C(N)O2,-5%,2%,1%,0%
COc1cc(CN2CCCCCC2)cc([N+](=O)[O-])c1O,-2%,15%,-1%,.
CCCCn1c(NC(=O)c2ccccc2)c(C#N)c2nc3ccccc3nc21,-7%,18µM*,26µM*,9%
CC(C)(C)C(=O)NCCCC(=O)O,.,-18%,-9%,4%
COc1ccc(NC(=O)Cn2ncc3c(C)n(Cc4cccc(Cl)c4)c(C)c3c2=O)cc1,-3%,-28%,-17%,3%
Cc1ccc(N=Cc2nc(-c3ccc(C)cc3)oc2O)cc1,-5%,-9%,-21%,-3%
O=C(c1ccccc1F)N1CCN(Cc2nc3sc4c(c3c(=O)[nH]2)CCCC4)CC1,.,-16%,2%,5%
Cc1ccc(-c2csc3ncnc(N4CCN(C)CC4)c23)cc1C,-1%,12µM*,?,.
Cc1ccc(/C=C/C(=O)Nc2ccc(N(C)C)cc2)o1,0%,?,21µM*,7%
O=C(NC1CCN(Cc2ccccc2)C1)c1cccc(S(=O)(=O)N2CCOCC2)c1 (centres undefined),1%,-20%,-33%,1%
O=C(COc1ccc(-c2ccccc2)cc1)N1CCN(S(=O)(=O)Cc2ccccc2)CC1,-2%,15µM*,23µM*,2%
Cc1ccc(NC(=O)CS(=O)CC(=O)NC23CC4CC(CC(C4)C2)C3)cc1 (centres undefined),.,?,-28%,9%
CCC(=O)N(C)C[C@H]1Oc2cc(Br)ccc2S(=O)(=O)N([C@@H](C)CO)C[C@H]1C,0%,-3%,-19%,.
COc1ccc(/C=C2\Oc3cc(OCC(=O)N4CCC[C@H]4CO)ccc3C2=O)c(OC)c1,-3%,?,23µM*,.
Cc1nc2ccccn2c1C(=O)CSc1ccc(Cl)cc1Cl,0%,18µM*,?,0%
CCOC(=O)Cc1csc(NC(=O)CC)n1,-2%,-3%,8%,0%
SMILES,ClpP mod,DT40 TDP1 no CPT,TDP1 cell CPT,TDP1 inh
CCSc1ncc(Cl)c(C(=O)N(Cc2ccc(N(C)C)cc2)Cc2ccco2)n1,-3%,21µM*,?,12%
C=C(C)[C@H]1CC=C(CO)CC1,.,.,.,6%
CCN(CC)CCNC(=O)c1[nH]c2ccccc2c1Sc1ccc(Cl)cc1,-3%,?,?,11%
COC(=O)C[C@H]1CC[C@@H](NC(=O)Nc2c(C)noc2C)[C@@H](CO)O1,0%,2%,11%,.
CCOC(=O)CNC(=O)N1CCc2ccc(NC(=O)c3ccccc3Cl)cc2C1,2%,8.2µM*,18µM*,.
C=CCn1c(=NC(=O)c2cccs2)sc2cccc(OC)c21,.,16µM*,?,.
O=C(c1cccc(Cl)c1)N1c2nc(-c3ccco3)nn2C2(CCCCC2)[C@@H]2CCCC[C@@H]21,-2%,?,?,5%
O=c1cc(CSc2nc(NCc3ccccc3)c3ccccc3n2)nc2ccc(Cl)cn12,-4%,12µM*,16µM*,5%
O=C(Cc1ccccc1)Nc1nc2ccccc2[nH]1,-9%,7.3µM*,13µM*,3%
O=C(Nc1ccc2nc3n(c(=O)c2c1)CCCCC3)c1c(F)ccc([N+](=O)[O-])c1F,.,2.3µM*,2.6µM*,1%
COc1ccc(CCNC(=O)c2ccc(Cn3c(SCc4ccccc4)nc4cccnc43)cc2)cc1,32µM*,2.9µM*,?,5%
Cc1nn2c3ccccc3n(CCN3CCCCC3)c2nc1=O,?,-13%,-9%,0%
Cn1c(=O)c2c(ncn2CC(=O)N2CCCc3ccccc32)n(C)c1=O,3%,-4%,-9%,6%
CCn1c(=O)n(CC)c2cc(N3CCCC3)c(NC(=O)c3ccc(OC)c(Br)c3)cc21,-6%,12µM*,16µM*,12%
CC(=O)N1CCCc2cc(S(=O)(=O)N(C)Cc3ccccc3)ccc21,3%,21µM*,?,5%
O=C(Cn1ncc(Cl)c(Cl)c1=O)NC(=O)NC1CCCCC1,-2%,2.9µM*,2.9µM*,1%
CN(C)C(=O)c1ccc(-c2nc(NCc3ccccc3)c3ccccc3n2)cc1,.,?,?,-3%
Cc1ccc(S(=O)(=O)N[C@H]2COC(=O)[C@H](C)COC(=O)C/C=C\[C@H]2C)cc1,.,.,.,5%[21 µM]
O=C(NCc1ccncc1)c1cnn(-c2ncc3c(n2)-c2ccccc2CC3)c1C1CC1,.,-8%,10%,.
COc1ccc(CN2CCCC(N3CCN(c4cccc(Cl)c4)CC3)C2)cc1OC (centres undefined),-1%,23µM*,?,.
Cc1ccccc1C(=O)/C(C#N)=N/Nc1c(C)n(C)n(-c2ccccc2)c1=O,-2%,3.7µM*,4.6µM*,11%
COc1ccccc1NC(=O)N1CCN(Cc2nc3ccc(C)cc3o2)CC1,0%,-21%,-19%,-1%
COc1ccccc1NC(=O)C(C)Sc1nnc2ccc3ccccc3n12 (centres undefined),0%,?,21µM*,-5%

# Screening results deposited in PubChem BioAssay by National Center for Advancing Translational Sciences (NCATS).
